How the values were obtained:
Conditions in all cases: concentration: 1 μM, replicates: in singlicate; n = 1
[1] = system: ALK
[2] = system: T1, AMPK-alpha1
T1 construct: gene PRKAA1

[3] = system: T2, AMPK-alpha2
T2 construct: gene PRKAA2

[4] = system: ANKK1
[5] = system: T3, ARK5
T3 construct: gene NUAK1

[6] = system: T4, ASK1
T4 construct: gene MAP3K5

[7] = system: T5, ASK2
T5 construct: gene MAP3K6

[8] = system: AURKA
[9] = system: AURKB
[10] = system: AURKC
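Note: KINOMEscan kinase panel screen.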

Compound | %Inh [1] [%] | %Inh [2] [%] | %Inh [3] [%] | %Inh [4] [%] | %Inh [5] [%] | %Inh [6] [%] | %Inh [7] [%] | %Inh [8] [%] | %Inh [9] [%] | %Inh [10] [%]
CCn1c(-c2ccoc2)nc2cnccc21 [SB-733887] | 31 | 10 | 9 | 0 | 0 | 23 | 5 | 16 | 45 | 10
Cl.NS(=O)(=O)c1cccc(Nc2cc(-c3ccc(F)cc3)n[nH]2)c1 [GW824645] | 0 | 0 | 18 | 0 | 0 | 0 | 0 | 4 | 29 | 0
Nc1ncnc2c1ncn2-c1cccc2ccccc12 [SKF-97184] | 0 | 0 | 21 | 0 | 0 | 0 | 0 | 0 | 28 | 0
CN(C)c1cc(-c2ccc3c(N)n[nH]c3c2)nc(N)n1 [GSK2219329] | 0 | 0 | 11 | 10 | 0 | 0 | 0 | 0 | 10 | 9
O=c1cc(N2CCOCC2)nc2n(Cc3ccc(F)c(Cl)c3)ccn12 [GSK2297099] | 20 | 0 | 19 | 13 | 14 | 2 | 0 | 0 | 0 | 0
O=C(NCCNc1ccnc(Nc2ccc(F)cc2)n1)Nc1ccc2c(c1)OCO2 [GSK1379882] | 24 | 0 | 2 | 18 | 11 | 14 | 0 | 28 | 0 | 36
Nc1ncnc2c1ncn2-c1ccc(Cl)cc1 [AH2635] | 0 | 0 | 0 | 0 | 0 | 0 | 0 | 0 | 0 | 17
Cc1cc(Nc2nc(-c3cccc(C)n3)nc3ccccc23)ccn1 [GW872411] | 0 | 0 | 0 | 0 | 9 | 0 | 0 | 3 | 14 | 0
COc1cc2nccc(Nc3ccc(OCc4ccc(NC(C)=O)cc4)cc3)c2cc1OC.Cl [GW440135] | 5 | 15 | 10 | 0 | 28 | 3 | 0 | 0 | 0 | 0

Reference: paper PMC5540273 (PLoS ONE, 2017)
